AMA1 RON2 block: disrupts binding of P. falciparum AMA1 to RON2. Potency, µM (titrated, usually from 58.2 µM), for the others: top-dose activity change, negative = inhibition, most hits filed as inhibitors. AlphaScreen AMA1-biotinylated RON2 peptide binding. hit rate 0.2% among 360,000;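 note: potency is the fitted concentration of half-maximal effect; 0% = vehicle wells and -100% = peptide control; nearly all actives have a fitted effect of over 45% in size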
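AMA1 (3D7) with his tag at 25 nM final met compounds first, then biotinylated RON2 peptide at 25 nM; detection used donor plus acceptor beads, 10 µg/mL apiece, read by AlphaScreen after 30 min at room temperature.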
Shiga inhibitor: blocks Shiga toxin action in Vero cells | Vero cells, Shiga toxin protein synthesis inhibition reporter | inhibition, % at 38.7 µM | hit rate 9.2% among 290,000; in the data active = inhibition mostly above about 28%, no sharp cut-off; inactive = mostly below about 43%; note: 0% is about no effect
SARS PLP yeast: SARS-CoV PLP inhibition in yeast | S. cerevisiae expressing SARS-CoV PLpro, growth rescue | hit rate 0.19% among 330,000 | AID 485353 | Potency, µM (series often up to 32.9 µM), without a hit: at the top dose activity, positive = growth rescue, hits mostly activators; calls by dose curve; note: potency is the fitted concentration of half-maximal effect; 0% is about no effect; nearly all actives have a fitted effect of over 55% in size
AmpC no deterg: inhibitors of E. coli AmpC beta-lactamase without detergent; hit rate 0.52% among 330,000; AmpC nitrocefin hydrolysis, absorbance 480 nm, 0.0001% Triton; P00811; Potency, µM (top dose mostly 57.1 µM), for inactives: at the highest dose activity change, negative = inhibition, actives largely listed as inhibitors;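 note: potency is the fitted concentration of half-maximal effect; plate controls were no compound for no effect and no enzyme for full effect; nearly all actives have a fitted effect of over 20% in size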
Target sequence (P00811 whole entry, looked up): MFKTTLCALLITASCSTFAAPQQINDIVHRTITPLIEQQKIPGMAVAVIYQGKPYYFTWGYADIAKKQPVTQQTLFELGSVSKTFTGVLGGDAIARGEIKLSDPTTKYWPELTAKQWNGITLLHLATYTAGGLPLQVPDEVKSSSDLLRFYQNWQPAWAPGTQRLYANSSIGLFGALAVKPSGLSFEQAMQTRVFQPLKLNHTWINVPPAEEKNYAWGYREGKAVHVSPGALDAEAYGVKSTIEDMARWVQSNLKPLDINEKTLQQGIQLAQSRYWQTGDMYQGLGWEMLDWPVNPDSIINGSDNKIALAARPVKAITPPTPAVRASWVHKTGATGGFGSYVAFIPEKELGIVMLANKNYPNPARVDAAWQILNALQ
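20 mM phosphate pH 7.0 + 0.01% (detergent screen) or 0.0001% Triton X-100; 5.3 nM AmpC reagent; cpd preinc 15 min RT; nitrocefin (800 uM stock) to start; A480 q20 s × 4 min; Activity was normalised to no-enzyme and no-compound control wells.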
AmpC inh detg: AmpC beta-lactamase inhibition with detergent present; Potency, µM (titrated, usually from 114 µM), without a hit: at the highest dose activity change, negative = inhibition, usual class: inhibitors; P00811; AmpC hydrolysis of nitrocefin, absorbance 480 nm, 0.01% Triton; hit rate 0.041% among 370,000;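 note: potency is the fitted concentration of half-maximal effect; 0% = no-compound wells and -100% = no-enzyme wells; nearly all actives have a fitted effect of over 25% in size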
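20 mM phosphate pH 7.0 + 0.01% (detergent screen) or 0.0001% Triton X-100; 5.3 nM AmpC reagent; cpd preinc 15 min RT; nitrocefin (800 uM stock) to start; A480 q20 s × 4 min; Activity was normalised to no-enzyme and no-compound control wells.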
Cycloheximide cs: counter-screen for Shiga toxin inhibitors: cycloheximide protein synthesis inhibition | cell reporter, cycloheximide protein synthesis inhibition counterscreen | max response, % | hit rate 12% among 300,000; in the data active = max response mostly above about 13%, no sharp cut-off; inactive = mostly below about 14%; note: read at 38.3 µM for the half of the compounds with a filed dose; 0% is about no effect
* marks the source's active call; other numbers are inactive results; ? = inconclusive; . = no result shown; [ ] = remark or other dose. The full list was thinned out, with hits kept by preference. Unless noted, calls come from the whole dose curve; as a rule, active = well fitted curve in the direction sought with a large enough effect; inconclusive = small, poorly fitted or top-dose-only effect, or another doubt; inactive = no such curve, though single readings can be large; an effect the other way counts as inactive or inconclusive.

SMILES	AMA1 RON2 block	Shiga inhibitor	SARS PLP yeast	AmpC no deterg	AmpC inh detg	Cycloheximide cs
Cc1cc(Nc2ccc(C)c(F)c2)n2ncnc2n1	10%	-11	-5%	123%	-10%	-4
O=C(CN1CCCCC1)Nc1c2c(nc3ccccc13)N(c1ccccc1)CC2	-8%	-8	0%	-2%[11.4 µM]	?	-4
COc1cc2c(c3oc(-c4ccccc4)cc(=O)c13)C=CC(C)(C)O2	9%	37*	-1%	126%	-7%	25*
O=C(Nc1ccc(-n2ccc(C(F)(F)F)n2)cc1)c1cccs1	-5%	117*	-3%	-31%	3%	45*
Cn1c(C(=O)NCc2ccccc2)cc2oc3ccccc3c21	-19%	85*	-2%	-28%	2%	46*
CN(Cc1ccccc1Cl)C(=O)C1CCC(=O)N(C2CCCCCC2)C1 (centres undefined)	-10%	18	1%	212%	-4%	14*
Cc1cccc(CS(=O)(=O)c2ncc(Cl)c(C(=O)Nc3nnc(C(C)C)s3)n2)c1	66%	45*	?	16%	-1%	54*
CCCc1ccc2oc(C(=O)NCCc3nc(C(=O)OCC)cs3)c(C)c2c1	-3%	50*	-20%	150%	-8%	32*
O=C(O)CC1=C(O)C(=O)N(c2ccccc2)C1c1ccccc1 (centres undefined)	-3%	9	1%	-38%	-6%	8
O=C(CSc1nc2ccccc2[nH]1)N/N=C/C=C/c1ccccc1[N+](=O)[O-]	-3%	14	12%	-59%	-9%	10
CCN(CC)c1ccc(/C=N/n2c(=S)[nH]nc(C)c2=O)cc1	-13%	14	8%	-36%	-4%	-2
O=C(CN(C(=O)CCC(=O)Nc1ccccn1)c1ccc(F)cc1)NCc1ccco1	-3%	28	1%	10%	?	-1
Cc1nc(N)sc1-c1csc(NCc2ccccc2)n1	-13%	15	6%	-9%	-1%	5
O=C(Cn1cc(C(=O)c2ccccc2F)c2ccccc21)NCc1ccco1	16%	-10	2%	7%	-4%	12
COc1ccc2nc3sc(C(=O)NCCN4CCc5ccccc5C4)cc3cc2c1	1%	53*	8%	-13%	?	43*
Cc1ccc(-c2cc(C(=O)N/N=C/c3ccc(F)cc3)n[nH]2)o1	30%	-6	-8%	-43%	1%	10
COc1cc(/C=C2\SC(N)=NC2=O)ccc1OCC(=O)Nc1ccc(C)cc1	10%	-8	4%	10µM*	?	-3
COc1ccc(N(C)S(=O)(=O)c2cccc(C(=O)Nc3ccc(N4CCOCC4)cc3)c2)cc1	14%	.	3%	75%	1%	.
COCCCNC(=S)Nc1cc2oc3ccccc3c2cc1OC	16%	17	1%	62%	4%	11*
COc1ccc(NC(=O)CSc2nnc(Cn3c(=O)sc4ccccc43)n2C)cc1OC	1%	-4	-22%	-18%	-7%	-4
O=c1oc2ccccc2c(Nc2ccc(F)cc2)c1[N+](=O)[O-]	-4%	-9	4%	-18%	-2%	2
Cc1ccc(NC(=O)c2ccc(COc3ccc4c(c3)CCC4)cc2)c(C)c1	9%	25	23%	-7%	-4%	17*
CC1=CC(=NOC(=O)/C=C/c2ccccc2)C=C(C)C1=O	?	23	-2%	-1%	2%	13*
Cc1ccc(NC(=S)/C(=C(\[O-])c2ccc(C)c([N+](=O)[O-])c2)[n+]2ccccc2)cc1C	.	149*	-13%	0%	-1%	70*
Cc1ccsc1/C=N/NC(=O)c1nnn(-c2nonc2N)c1CSc1ccccc1	-8%	-11	-10%	-43%	-8%	-6
CC1CN(CCOCCOc2ccccc2-c2ccccc2)CC(C)O1 (centres undefined)	14µM*	.	-4%	109%	-10%	-2
COc1ccc(CCNC(=O)c2ccc3c(c2)OCCO3)cc1	-1%	84*	-1%	-23%	-8%	35*
O=C(CSc1n[nH]c(=O)n1Cc1ccco1)Nc1ccccc1	-9%	-3	0%	-35%	7%	-3
NC(=O)c1nc[nH]c1C(=O)Nc1cccc(C(F)(F)F)c1	119%	.	-6%	-15%	3%	.
COC(=O)CCCNC(=O)c1ccc(OC2CCN(CCc3ccccc3)CC2)cc1	-3%	21	-1%	20%	3%	12
